Here are results for 15 compounds from PubChem BioAssay (NCATS).

Holding throughout (test): Primary qHTS to identify gynecologic anti-cancer compounds using libraries of approved drugs and bioactive compounds (AID 1345084); further: nearly all actives have a fitted effect of over 55% in size
Assay [1] has as its system C33A. The conditions noted are these: Gynecologic cancer cell panel viability, ATPlite luminescence, 48 h; series mostly up to 57.5 µM. Put shortly: (§1)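 Cell viability after 48 h drug treatment, ATPlite luminescence readout; five doses.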
The subject of assay [2] is CAOV3. The following applies: Gynecologic cancer cell panel viability, ATPlite luminescence, 48 h; series mostly up to 57.5 µM. Put shortly:
as §1

In assay [3] the test system is CASKI. The following applies: Gynecologic cancer cell panel viability, ATPlite luminescence, 48 h; series mostly up to 57.5 µM. An outline of the steps: as §1
The subject of assay [4] is Es-2. The following applies: Gynecologic cancer cell panel viability, ATPlite luminescence, 48 h; series mostly up to 57.5 µM. Put shortly:
as §1

Assay [5] concerns HeLa. The following applies: Gynecologic cancer cell panel viability, ATPlite luminescence, 48 h; series mostly up to 57.5 µM. Put shortly: as §1
In assay [6] the test system is Hek293T. The following applies: Gynecologic cancer cell panel viability, ATPlite luminescence, 48 h, control line for the selectivity index; series mostly up to 57.5 µM. An outline of the steps: as §1
Assay [7] deals with JEG-3. The following applies: Gynecologic cancer cell panel viability, ATPlite luminescence, 48 h; series mostly up to 57.5 µM. Put shortly: as §1
The test system of assay [8] is OV90. The conditions noted are these: Gynecologic cancer cell panel viability, ATPlite luminescence, 48 h; series mostly up to 57.5 µM. Put shortly:
as §1

Assay [9] deals with PA-1. The following applies: Gynecologic cancer cell panel viability, ATPlite luminescence, 48 h; series mostly up to 57.5 µM. Put shortly: as §1
Assay [10] relates to SKOV3. The following applies: Gynecologic cancer cell panel viability, ATPlite luminescence, 48 h; series mostly up to 57.5 µM. Put shortly: as §1
The test system of assay [11] is Tov-21-G. The following applies: Gynecologic cancer cell panel viability, ATPlite luminescence, 48 h; series mostly up to 57.5 µM. An outline of the steps: as §1
Assay [12] has as its system Tov112D. The conditions noted are these: Gynecologic cancer cell panel viability, ATPlite luminescence, 48 h; series mostly up to 57.5 µM. An outline of the steps: as §1

Results filed as inconclusive are left out. A number with no mark means an inactive call. Active and inactive are the calls of the source. The call rests on the fitted dose curve; in most records, active means well fitted cell-killing curve with a large enough effect; inconclusive means small, poorly fitted or top-dose-only effect, or effect the other way; inactive means flat fitted curve, though single readings scatter.
On the % scale 0 is the no-effect control and ±100 the full control effect; potency means the concentration at half of the fitted maximal effect.

Take `COc1cc2c(cc1OC)CC(=O)N(CCCNC[C@H]1Cc3cc(OC)c(OC)cc31)CC2`: the Potency result in [1], in assay [2], in [3], in assay [4], in assay [5] and in assay [6] was “inactive” in each case. Further, the Potency entry in assay [7], in assay [8], in assay [9], in [10], in [11] and in [12] was “inactive” each time.

With `O=C(CO)[C@@H](O)[C@H](O[C@@H]1O[C@H](CO)[C@H](O)[C@H](O)[C@H]1O)[C@H](O)CO`, the Potency entry in [1], in assay [2], in assay [3], in assay [4], in assay [5] and in [6] was “inactive” each time. Further, the Potency entry in assay [7], in assay [8], in [9], in [10], in assay [11] and in [12] was “inactive” in each case.

Consider `C=C1C[C@]23C[C@H]1[C@@H](O)C[C@H]2[C@@]12C=C[C@H](O)[C@@](C)(C(=O)O1)[C@H]2[C@@H]3C(=O)O`, for which the Potency entry in assay [1], in assay [2], in assay [3], in [4], in assay [5] and in assay [6] was “inactive” each time. The Potency entry in assay [7], in [8], in assay [9], in [10], in [11] and in [12] was “inactive” throughout.

Regarding `O=C(Nc1ccccc1-c1cn2c(CN3CCNCC3)csc2n1)c1ccc2ccccc2n1`, the Potency entry in assay [1], in [2], in [3], in [4], in assay [5] and in assay [6] was “inactive” throughout. Moreover, the Potency entry in assay [7], in [8], in assay [9], in assay [10], in assay [11] and in assay [12] was “inactive” throughout.

As for `C/C=C/C(O)C1OC(=O)CC1Nc1ccc(C(=O)O)cc1` (stereo not given), the Potency entry in assay [1], in assay [2], in [3], in assay [4], in assay [5] and in [6] was “inactive” throughout. Further, the Potency result in assay [7], in assay [8], in [9], in assay [10], in assay [11] and in assay [12] was “inactive” throughout.

As to `CC1(C)CCCC2(C)C1CC(=O)C13CC(CCC12)C(O)(CO)C3` (stereo not given), the Potency result in assay [1], in assay [2], in assay [3], in [5], in assay [6] and in assay [7] was “inactive” each time. In addition, the Potency entry in assay [8], in assay [9], in assay [10], in [11] and in assay [12] was “inactive” in each case. The Potency in assay [4] is 4.47 µM (active).

For the compound `CC(=O)O[C@@H]1c2c3c(cc(O)c2C(=O)O[C@@H]1C)O[C@@]1(C)[C@@H](O)C[C@H]2C(C)(C)C(=O)C=C[C@]2(C)[C@@H]1C3`, the Potency result in assay [1], in assay [2], in [3], in [4], in assay [5] and in [6] was “inactive” each time. The Potency entry in [7], in assay [8], in assay [9], in [10], in assay [11] and in assay [12] was “inactive” each time.

As for `CC(=O)OC1C[C@]2(C)C(O)CC(C)=C[C@H](OC(=O)c3ccc(O)cc3)C2[C@]1(O)C(C)C` (stereo not given in full), the Potency result in assay [1], in assay [2], in [3], in [4], in [5] and in [6] was “inactive” in each case. Also, the Potency result in assay [7], in assay [8], in assay [9], in [10], in assay [11] and in assay [12] was “inactive” in each case.

As for `O=C(CC(c1ccccc1)c1ccccc1)N1CCN(C(c2ccccc2)c2ccccc2)CC1`, the Potency entry in assay [1], in assay [2], in [3], in assay [4], in [5] and in assay [6] was “inactive” throughout. Moreover, the Potency result in assay [7], in [8], in assay [9], in [10], in [11] and in [12] was “inactive” each time.

Turning to `C[C@H](Nc1ncnc2nc[nH]c12)c1cc2ccc(F)cc2nc1-c1ccccn1`, the Potency result in assay [1], in assay [2], in [3], in assay [4], in assay [5] and in [6] was “inactive” in each case. Further, the Potency entry in assay [7], in assay [8], in [9], in [10], in assay [11] and in [12] was “inactive” in each case.

Regarding `COC1CC(O[C@H]2CC[C@@]3(C)C(=CC[C@]4(O)C3[C@H](OC(C)=O)[C@@H](OC(=O)c3ccccc3)[C@]3(C)[C@@H](C(C)=O)CC[C@@]34O)C2)OC(C)C1OC1CC(OC)C(OC2CC(OC)C(OC3OC(C)C(OC4OC(CO)C(O)C(O)C4O)C(OC)C3O)C(C)O2)C(C)O1` (stereo not given in full), the activity change, negative = cytotoxicity in assay [1] was -6.27% [at 6.55 µM]; in [2], -1.71% [at 6.55 µM]; in [3] it was -17.5% [at 6.55 µM]; in [4], 3.59% [at 6.55 µM]; in [5], -1.12% [at 6.55 µM]; in [6], -1.35% [at 6.55 µM]. For the same compound, the activity change, negative = cytotoxicity in assay [7] was -8.02% [at 6.55 µM]; in [8] it was 7.55% [at 6.55 µM]; in assay [9], -5.59% [at 6.55 µM]; in assay [10] it was 11% [at 6.55 µM]; in [11], -0.609% [at 6.55 µM]; in assay [12] it was 2.04% [at 6.55 µM].

In the case of `C=C1C(=O)O[C@H]2[C@H]1CC/C(C)=C/CC[C@@]1(C)O[C@@H]21`, the Potency result in assay [1], in assay [2], in [3], in assay [4], in [5] and in assay [6] was “inactive” each time. Besides, the Potency result in [7], in [8], in assay [9], in [10], in assay [11] and in [12] was “inactive” each time.

As to `CC1OC(OC2C(C)OC(OC3C(OC(=O)C45CCC(C)(C)CC4C4=CCC6C7(C)CCC(OC8OC(C(=O)O)C(O)C(O)C8OC8OC(CO)C(O)C(OC9OC(C)C(O)C(O)C9O)C8O)C(C)(CO)C7CCC6(C)C4(C)CC5)OC(CO)C(O)C3O)C(O)C2O)C(O)C(O)C1O` (stereo not given), the activity change, negative = cytotoxicity in assay [1] was 1.01% [at 6.55 µM]; in assay [2], 6.9% [at 6.55 µM]; in [3] it was 16.9% [at 6.55 µM]; in assay [4], 0.662% [at 6.55 µM]; in assay [5] it was 5.48% [at 6.55 µM]; in assay [6] it was -2.51% [at 6.55 µM]. Further, the activity change, negative = cytotoxicity in [7] was 4.23% [at 6.55 µM]; in [8], 11.5% [at 6.55 µM]; in assay [9], 0.842% [at 6.55 µM]; in [10], 0% [at 6.55 µM]; in [11] it was 2.91% [at 6.55 µM]; in [12], 13.7% [at 6.55 µM].

Regarding `CC(=O)OC1C(c2ccccc2)CCC(c2ccccc2)C1OC(C)=O` (stereo not given), the Potency result in assay [1], in [2], in [3], in assay [4], in assay [5] and in assay [6] was “inactive” in each case. Moreover, the Potency result in [7], in [8], in assay [9], in [10], in [11] and in [12] was “inactive” in each case.

`COc1cc2occc2c(O[C@@H]2O[C@H](CO)[C@@H](O)[C@H](O)[C@H]2O)c1CCC(=O)O`: the Potency result in assay [1], in assay [2], in [3], in assay [4], in assay [5] and in [6] was “inactive” each time. For the same compound, the Potency entry in assay [7], in assay [8], in assay [9], in assay [10], in [11] and in [12] was “inactive” each time.
